From PubChem BioAssay AID2391 (Southern Research Specialized Biocontainment Screening …, 2010)
Out of some 310,000 compounds screened, about 410 (0.13%) were called active. Inconclusive results (about 2%) are left out. The rule behind the calls is not given here. Not all results are given here. Entries with a potency or affinity are not part of this list.

Experiment: RSV antiviral activity via CPE protection, HEp-2 cells, primary 10 µM value included (AID 2391)
Settings: RSV-induced CPE inhibition, at 10 µM, hits give high values

SMILES | CPE inhibition
CCN1CCCC1CNC(=O)Cn1ncc2c(=O)oc3ccc(C)cc3c21 (stereo not drawn) | 2.08% (inactive)
Cc1ccccc1/C=N\NC(=O)c1ccc(Cn2cccn2)o1 | 1.85% (inactive)
O=c1nc2ccccc2c2n1CC(CN1CCN(c3ccc(F)cc3)CC1)N2 (stereo not drawn) | -0.72% (inactive)
CCCOc1ccccc1C1NC(=O)NC(C)=C1C(=O)OCCOCC (stereo not drawn) | -0.41% (inactive)
CCC(C)c1ccccc1NC(=S)Nc1cccnc1 (stereo not drawn) | 3.94% (inactive)
Cc1ccc(N2C(=O)N(C(C)C)C(C)(C)CC2(C)O)cc1 (stereo not drawn) | 2.14% (inactive)
O=C(c1cccc(Cl)c1)C1CCCN(C(=O)c2ccoc2)C1 (stereo not drawn) | -0.58% (inactive)
O=c1cc(-c2ccc(O)cc2)oc2c(C3O[C@H](CO)[C@@H](O)[C@H](O)[C@H]3O)c(O)cc(O)c12 (stereo partly drawn) | -1.94% (inactive)
O=c1cc(-c2ccc(O)c(O)c2)oc2cc(O)c(C3OC(CO)C(O)C(O)C3O)c(O)c12 (stereo not drawn) | 0.47% (inactive)
O=C1c2cccnc2C(Nc2cccc(F)c2)N1Cc1ccco1 (stereo not drawn) | 12% (inactive)
O=C1c2cccnc2C(Nc2ccccc2Br)N1Cc1ccco1 (stereo not drawn) | 4.55% (inactive)
COc1ccc(OC)c(NC2c3ncccc3C(=O)N2Cc2ccco2)c1 (stereo not drawn) | 6.51% (inactive)
COc1cc(NC2c3ncccc3C(=O)N2Cc2ccco2)cc(OC)c1 (stereo not drawn) | 9.47% (inactive)
CCCOc1ccc(CN(C(=O)c2cccc(OC)c2)C2CCS(=O)(=O)C2)cc1 (stereo not drawn) | 0.38% (inactive)
CC(O)CNc1nc2ccccc2n1CC(=O)NCC(F)(F)F (stereo not drawn) | 0.4% (inactive)
O=C(Oc1ccc(C(=S)N2CCOCC2)cc1)c1ccc([N+](=O)[O-])cc1[N+](=O)[O-] | 1.71% (inactive)
O=C(COc1ccc(F)cc1Cl)Nc1ccc(S(=O)(=O)Nc2nccs2)cc1 | -1.6% (inactive)
CC(C)(C)c1cc(CNC2CS(=O)(=O)C[C@@H]2O)cc(C(C)(C)C)c1O (stereo partly drawn) | 0.68% (inactive)
COC(=O)c1cccc(Nc2nc3ccccc3nc2C)c1 | 7.1% (inactive)
Cc1cc(Nc2cccc(Cl)c2)c2ccccc2n1 | 11% (inactive)
CCOc1ccc(-c2c(C(=O)N/N=C/C3CC=CCC3)nnn2-c2nonc2N)cc1 (stereo not drawn) | 0.26% (inactive)
CN1c2ccccc2C(C)(C)C12CC(CCl)=NO2 (stereo not drawn) | 0.62% (inactive)
CC1=NOC2(C1)N(C)c1ccccc1C2(C)C (stereo not drawn) | -0.95% (inactive)
CCN(CC)S(=O)(=O)c1ccc(C2=NOC3(C2)N(C)c2ccccc2C3(C)C)cc1 (stereo not drawn) | 49.6% (inactive)

SMILES | CPE inhibition
CN1c2ccccc2C(C)(C)C12CC(c1ccc(Cl)c(S(=O)(=O)N3CCCC3)c1)=NO2 (stereo not drawn) | 3.21% (inactive)
COC(=O)COc1ccc(S(=O)(=O)NCc2ccc3c(c2)OCO3)cc1C | 1.14% (inactive)
CCCC[C@@H]1CNCCN1CCc1cccc2ccccc12 | -0.31% (inactive)
Cc1cccc(NS(=O)(=O)c2ccc(C(=O)NCC3CCCO3)cc2)c1C (stereo not drawn) | 2.28% (inactive)
CN(C)c1nc(C(N)=O)nc(N2CCOCC2)n1 | 0.62% (inactive)
Cc1cc(C)n(CCCNC(=O)CN(C)S(=O)(=O)c2ccc(Cl)cc2)n1 | -0.89% (inactive)
Cc1ccc(-c2nc(CSCC(=O)N3CCCC3)c(C)o2)cc1 | 20.2% (inactive)
Cc1oc(-c2ccccc2Cl)nc1CSCC(=O)O | 2.04% (inactive)
CC(=O)c1cccc(Nc2nc(=O)c3cccnc3s2)c1 | -1.05% (inactive)
O=c1nc(Nc2ccc(OCc3ccccc3)cc2)sc2ncccc12 | 43.1% (inactive)
CC(=O)c1ccc(Nc2nc(=O)c3cccnc3s2)cc1 | -0.53% (inactive)
Cc1ccc(Nc2nc(=O)c3cccnc3s2)cc1 | 4.1% (inactive)
O=C(O)CSc1nnc(COc2ccc(Br)cc2)n1-c1ccccc1 | 1.47% (inactive)
COC(=O)c1sccc1S(=O)(=O)N1CCCC(N(C)CCc2ccccn2)C1 (stereo not drawn) | -0.75% (inactive)
O=C1c2ccccc2C(=O)N1CCCCN(C(=O)c1cc([N+](=O)[O-])cc([N+](=O)[O-])c1)c1ccc(Cl)cc1 | 46.5% (inactive)
O=C(c1cc2ccccc2oc1=O)N(c1ccc(Cl)cc1)C1C=CS(=O)(=O)C1 (stereo not drawn) | 1.15% (inactive)
O=C1c2ccccc2C(=O)N1CCCCN(C(=O)c1cccc([N+](=O)[O-])c1)c1ccc(Cl)cc1 | 60.5% (inactive)
O=C1c2ccccc2C(=O)N1CCCCN(C(=O)c1ccc(Cl)s1)c1ccc(Cl)cc1 | 42.2% (inactive)
CCN(C(=O)c1cc2ccccc2oc1=O)c1ccccc1 | 0.2% (inactive)
Cc1ccc(N(CCCCN2C(=O)c3ccccc3C2=O)C(=O)c2ccc(Cl)s2)cc1 | 44.1% (inactive)
CN(Cc1ccccc1)C(=O)N[C@@H](Cc1ccccc1)C(=O)O | 0.64% (inactive)
COc1cccc(CCc2nnc(CCC(=O)NC(C)c3c(C)nn(C)c3C)o2)c1 (stereo not drawn) | 0.66% (inactive)
COc1ccc(OC)c(CN2CCN(C(=O)c3ccc(F)cc3)CC2)c1 | 2.45% (inactive)
CC(C)Cc1nnc(NC(=O)CCC(=O)Nc2ccccc2F)s1 | 1.44% (inactive)

SMILES | CPE inhibition
Nc1ccc(-c2nc3ccc(C(=O)O)cc3s2)cc1 | -1.01% (inactive)
Nc1ccc(-c2nc3ccc(N)cc3s2)cc1 | -1.51% (inactive)
CCc1n(CC(O)COCC2CC=CCC2)c2ccccc2[n+]1C (stereo not drawn) | 0.73% (inactive)
O=C(NCc1ccc(F)cc1Cl)C1CCN(S(=O)(=O)N2CCCCC2)CC1 | 4.02% (inactive)
Cc1ccc(S(=O)(=O)N(C)C)cc1NC(=O)COC(=O)CCC1CCCCC1 | -0.99% (inactive)
Cc1ccc(C)c(NC(=O)CN(C)C(=O)c2ccc(-c3cccc(C(F)(F)F)c3)o2)c1 | 0% (inactive)
Cc1cccc2nc(COc3ccc4ccccc4c3Br)cn12 | 8.72% (inactive)
Clc1ccc(OCc2cn3ccccc3n2)c2ncccc12 | 4.9% (inactive)
CCn1c(CNS(=O)(=O)c2ccc(Br)cc2)n[nH]c1=S | 0.55% (inactive)
Cc1[nH]c2ccccc2c1/C=N/Nc1ccc([N+](=O)[O-])cc1S(=O)(=O)Nc1ccc(Cl)cc1 | 1.27% (inactive)
Cc1[nH]c2ccccc2c1/C=N/NC(=O)c1cccc([N+](=O)[O-])c1 | 1.07% (inactive)
C=CCc1cc(Cl)ccc1OCCCNC(C)CC (stereo not drawn) | 0.05% (inactive)
CSc1ccc(/C=C(/NC(=O)c2ccc(C)cc2)C(=O)Nc2cccc(C)c2)cc1 | 2.91% (inactive)
O=C(O)c1cccc(COc2ccccc2Cl)c1 | 1.88% (inactive)
COc1ccc(OCc2cccc(C(=O)O)c2)cc1 | 0.64% (inactive)
COc1cc(CO)ccc1Oc1nc2ccccc2n2cnnc12 | 2.05% (inactive)
Cc1ccc(NC2c3ncccc3C(=O)N2Cc2cccs2)cc1C (stereo not drawn) | 13.8% (inactive)
O=C1c2cccnc2C(Nc2ccc(Cl)cc2)N1Cc1cccs1 (stereo not drawn) | 46.8% (inactive)
Cc1ccc(NC2c3ncccc3C(=O)N2Cc2cccs2)cc1 (stereo not drawn) | 8.2% (inactive)
O=C1c2cccnc2C(Nc2ccc(F)c(Cl)c2)N1Cc1cccs1 (stereo not drawn) | 18% (inactive)
CCOC(=O)CNC(=O)c1ccc2[nH]c3ccccc3c2c1 | 2.11% (inactive)
CCCn1c(SCC(=O)c2cc(OC)ccc2OC)nnc1-c1ccco1 | 1.5% (inactive)
CCOc1ccc(C(c2c(O)nc(SC)[nH]c2=O)c2c(O)nc(SC)[nH]c2=O)cc1 | 1.1% (inactive)
CCOC(=O)Cc1csc(NC(=O)C(NC(=O)C2CCCCC2)C(C)C)n1 (stereo not drawn) | 3.52% (inactive)

SMILES | CPE inhibition
O=[N+]([O-])c1cccc(-c2csc(Nc3ccccc3)n2)c1 | 0.52% (inactive)
COc1ccccc1Nc1nc(-c2cccnc2)cs1 | 7.69% (inactive)
CC(=O)c1ccc(OCCCC(=O)Nc2ccc(S(=O)(=O)N3CCOCC3)cc2)cc1 | 14.5% (inactive)
COc1ccc(C(=O)Nc2nc3ccccc3s2)c(OC)c1 | 9.57% (inactive)
COc1ccc(C(=O)Nc2nc3ccccc3s2)cc1 | 4.56% (inactive)
COc1ccc(C(C)=O)cc1CSc1nc2ccccc2c(=O)n1-c1ccccc1 | 3.07% (inactive)
Cc1c(C(=O)O)oc2c1ccc1ccccc12 | 9.18% (inactive)
COc1ccccc1OCC(=O)Nc1ccc2c(c1)OCO2 | 1.74% (inactive)
COC(=O)CN1C(c2ccc(Cl)cc2)=Nc2ccc(Cl)cc2C1c1ccccc1 (stereo not drawn) | 11.1% (inactive)
O=C1CN2C(=Nc3ccc(Br)cc3C2c2ccccc2)CCN1 (stereo not drawn) | -0.32% (inactive)
CCc1ccc(CNC(=O)c2ccc(OC3CCN(C(C)=O)CC3)c(OC)c2)nc1 | 1.43% (inactive)
Cc1cc(C)c(NC(=O)c2cccc(NC(=O)c3ccco3)c2)c(C)c1 | 2.64% (inactive)
NC(=O)CSc1nnc(Cn2c(=O)sc3ccccc32)n1-c1cccc(Cl)c1 | 2.54% (inactive)
O=C(O)CSc1nnc(Cn2c(=O)sc3ccccc32)n1-c1cccc(Cl)c1 | 0.38% (inactive)
Cc1ccc(N2CCN(c3ccc(NC(=O)CCC(=O)O)cc3)CC2)cc1 | -0.44% (inactive)
CCCOc1ccc(NC(=O)c2cc3cc(C)ccc3[nH]2)cc1 | -0.27% (inactive)
Cc1cc(C)c(NC(=O)c2ccc(S(=O)(=O)N3CCOCC3)cc2)c(C)c1 | 1.1% (inactive)
Cc1cc(C)c2c(c1)[C@@H]1C=CC[C@@H]1[C@H](c1ccc(S(=O)(=O)N3CCOCC3)cc1)N2 | 0.17% (inactive)
O=C(O)c1cc(Cl)c2c(c1)[C@@H]1C=CC[C@@H]1[C@H](c1ccc(S(=O)(=O)N3CCOCC3)cc1)N2 | 0.29% (inactive)
CC(=O)c1ccc2c(c1)C1C=CCC1C(c1ccncc1)N2 (stereo not drawn) | -0.18% (inactive)
COc1ccc(N(CC(=O)Nc2ccc(F)cc2F)S(=O)(=O)c2c(C)nn(C)c2C)cc1 | -1.28% (inactive)
